The source of these data is the OligoGym collection.
Further: reference of the scale not given here.

One experiment concerns the target SLC29A3. In words: pooled miR-30 sensor sort-seq; sequence = guide strand. Conditions: shRNA.
TATTTCTTCTTCAACTGTCTCA came in with a sensor-assay potency score (higher = more potent) of 0.0304.

Take TTGCATCTCGCTGTCAGCTGGA: the sensor-assay potency score (higher = more potent) was 0.563.

With TTTGTAATAACTCTAGGGCGAA, the sensor-assay potency score (higher = more potent) is -1.16.

A further experiment has as its target SLC2A14. Described as above. Conditions: shRNA.
The sequence TCCCAGATCTATCTGCACCGTG had a sensor-assay potency score (higher = more potent) of -0.88.

Regarding TAGTGATTCTTTAATAACAAAG, the sensor-assay potency score (higher = more potent) was -1.67.

In the case of TTACACAGTCCCATAAGGCAGC, the sensor-assay potency score (higher = more potent) was -0.403.

For AATTCCAATAACTATGCCCAGC, the sensor-assay potency score (higher = more potent) is -1.73.

For the sequence TAAATAGTAAGCAGCAGAGGGG, the sensor-assay potency score (higher = more potent) was -1.17.

In the case of TGATTCTTTAATAACAAAGAAA, the sensor-assay potency score (higher = more potent) was -1.69.

Take TTAACAAAGAGTCCGACGGAAA: the sensor-assay potency score (higher = more potent) is -1.6.

TTCGTGAGCAGCACCTCAGAGG had a sensor-assay potency score (higher = more potent) of -0.817.

With TTTATGATCGTCTCAGGAGCAT, the sensor-assay potency score (higher = more potent) is -0.333.

Turning to ATAAATTCCTTTATGATCGTCT, the sensor-assay potency score (higher = more potent) was found to be 0.823.

For the sequence TCAGCATTTCAACTGACTCAGC, the sensor-assay potency score (higher = more potent) is -0.914.

In turn, TTATGATCGTCTCAGGAGCATT gave a sensor-assay potency score (higher = more potent) of -1.97.

The target in another experiment is SLC2A3. Described as above. Particulars: shRNA.
As to TTAGCTACTTTACACAGTCCCA, the sensor-assay potency score (higher = more potent) is -1.12.

On to TTATCCTTTAATAACAAAGAAA, for which the sensor-assay potency score (higher = more potent) is -1.62.

On to TCTGCTTAGCATTCTCCTCTTC, for which the sensor-assay potency score (higher = more potent) amounted to 0.0393.

As to TTATGATCTTCTCAGGAGCATT, the sensor-assay potency score (higher = more potent) is -1.71.

In the case of TTGACGAAGAGTCCGACGGAAA, the sensor-assay potency score (higher = more potent) is -1.44.

TTGTAGGATAGCAGGAAGGATG came in with a sensor-assay potency score (higher = more potent) of -1.65.

The sequence TTACACAGTCCCATAAAGCAGC showed a sensor-assay potency score (higher = more potent) of -0.688.

On to TTCTTTTCTGTTAATGAGCAAA, for which the sensor-assay potency score (higher = more potent) was -1.47.

As for TTTGAAGAAGGTAAAAGCCAAG, the sensor-assay potency score (higher = more potent) is -1.07.

TAGGATAGCAGGAAGGATGGTA came in with a sensor-assay potency score (higher = more potent) of 0.643.

In turn, TTCCAGATCTATCTGCACCGTG had a sensor-assay potency score (higher = more potent) of 0.283.

For the sequence TAGCTACTTTACACAGTCCCAT, the sensor-assay potency score (higher = more potent) was -0.496.

For a further experiment, the target named is SLC2A7. Described as above. Particulars: shRNA.
As to TAGTTGATCGCATTGATGCCCG, the sensor-assay potency score (higher = more potent) was -0.411.

Take TTACATATTGGGAGTGAGCGGC: the sensor-assay potency score (higher = more potent) is -0.256.

Sequence TAGTAGTTGATCGCATTGATGC registered a sensor-assay potency score (higher = more potent) of -1.14.

TTTCTCTTGGCAAAAATGCGGT registered a sensor-assay potency score (higher = more potent) of -0.876.

Consider TTTCGTTGTAAAATGACTTGAA, for which the sensor-assay potency score (higher = more potent) came to 0.429.

In the case of TCTGCCGCAGCTATCAACCAGC, the sensor-assay potency score (higher = more potent) is -0.668.

Turning to TTTATCTCCACAAATGTTTTGC, the sensor-assay potency score (higher = more potent) turned out to be 0.129.

Regarding TTCATCTCCTTTCTGAATCAGG, the sensor-assay potency score (higher = more potent) is -0.693.

The sequence TTGAAGACCTTGTGCGGCGTGT showed a sensor-assay potency score (higher = more potent) of -0.139.

The sequence TGACTTGAAGACCTTGTGCGGC displayed a sensor-assay potency score (higher = more potent) of -0.691.

TAAATCGCAGTGAGGAGGCAGA came in with a sensor-assay potency score (higher = more potent) of -0.695.

Turning to TTCTGAATCAGGGAGTAGCGGG, the sensor-assay potency score (higher = more potent) is -1.43.
